Data taken from PubChem BioAssay AID1159580 (chemical genetic matrix, 2015).
Screen size: about 5,500 compounds; about 2,000 (36%) were called active. About 18% were inconclusive and are not listed. This is one part of the list. Unmarked numbers belong to inactive results. Rule as the data show it: active = normalized growth mostly below about 0.91 (no sharp cut-off); inconclusive = no clear call, values can overlap the other calls; inactive = mostly above about 0.92.

Assay: chemical genetic growth profiling, strain panel (AID 1159580);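 also: tested at 20 µM; growth read once vehicle control cultures reached saturation at 30 °C; 1 = growth at the plate median or of vehicle wells; lower values mean less growth of the strain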
Details: S. cerevisiae deletion strains, growth OD
[1] = locus YHR030C, strain SLT2, stronger effect = lower value
[2] = locus YHR079C, strain IRE1, stronger effect = lower value
[3] = locus YJL095W, strain BCK1, stronger effect = lower value
[4] = locus YJR066W, strain TOR1, stronger effect = lower value
[5] = locus YLR113W, strain HOG1, stronger effect = lower value
[6] = locus YNL183C, strain NPR1, stronger effect = lower value
[7] = locus YOR231W, strain MKK1, stronger effect = lower value
[8] = locus YPL256C, strain CLN2, stronger effect = lower value

## CC(C)CC(NC(=O)CCN)C(=O)O (centres undefined)
[1]
  normalized growth: 0.976
[2]
  normalized growth: 0.964
[3]
  normalized growth: 0.974
[4]
  normalized growth: 0.896
[5]
  normalized growth: 0.986
[6]
  normalized growth: 0.886
[7]
  normalized growth: 0.993
[8]
  normalized growth: 0.975

## NCCCN=c1ccc2c3c1c(O)c1c(O)ccc(=O)c1c3[nH]n2CCNCCO
Locus YAR019C, strain CDC15, stronger effect = lower value
  normalized growth: 0.984
Locus YBL105C, strain PKC1, stronger effect = lower value
  normalized growth: 0.977
Locus YBR135W, strain CKS1, stronger effect = lower value
  normalized growth: 0.986
Locus YBR136W, strain MEC1, stronger effect = lower value
  normalized growth: 0.97
Locus YBR160W, strain CDC28, stronger effect = lower value
  normalized growth: 0.982
Locus YDL017W, strain CDC7, stronger effect = lower value
  normalized growth: 0.976
Locus YDL028C, strain MPS1, stronger effect = lower value
  normalized growth: 0.976
Locus YDL101C, strain DUN1, stronger effect = lower value
  normalized growth: 0.969
Locus YDL108W, strain KIN28, stronger effect = lower value
  normalized growth: 0.978
Locus YDL132W, strain cdc53, stronger effect = lower value
  normalized growth: 0.979
Locus YDL214C, strain PRR2, stronger effect = lower value
  normalized growth: 0.993
Locus YDR052C, strain DBF4, stronger effect = lower value
  normalized growth: 0.976
Locus YDR054C, strain cdc34, stronger effect = lower value
  normalized growth: 0.974
Locus YDR226W, strain ADK1, stronger effect = lower value
  normalized growth: 0.984
Locus YDR477W, strain SNF1, stronger effect = lower value
  normalized growth: 0.977
Locus YER123W, strain YCK3, stronger effect = lower value
  normalized growth: 0.978
Locus YER133W, strain GLC7, stronger effect = lower value
  normalized growth: 0.977
Locus YFL009W, strain cdc4, stronger effect = lower value
  normalized growth: 0.982
Locus YFL029C, strain CAK1, stronger effect = lower value
  normalized growth: 0.986
Locus YFR003C, strain YPI1, stronger effect = lower value
  normalized growth: 0.973
Locus YFR019W, strain FAB1, stronger effect = lower value
  normalized growth: 0.948
Locus YFR028C, strain CDC14, stronger effect = lower value
  normalized growth: 0.981
Locus YGR040W, strain KSS1, stronger effect = lower value
  normalized growth: 0.977
Locus YGR052W, strain FMP48, stronger effect = lower value
  normalized growth: 0.984
Locus YGR092W, strain DBF2, stronger effect = lower value
  normalized growth: 0.688
[1]
  normalized growth: 1.03
[2]
  normalized growth: 1.01
Locus YHR082C, strain KSP1, stronger effect = lower value
  normalized growth: 1.05
Locus YHR205W, strain SCH9, stronger effect = lower value
  normalized growth: 0.916
Locus YIL147C, strain SLN1, stronger effect = lower value
  normalized growth: 0.969
[3]
  normalized growth: 0.893
Locus YJL128C, strain PBS2, stronger effect = lower value
  normalized growth: 0.957
Locus YJL157C, strain FAR1, stronger effect = lower value
  normalized growth: 0.994
Locus YJR016C, strain ILV3, stronger effect = lower value
  normalized growth: 0.982
Locus YJR066W, strain TOR1 (second series), stronger effect = lower value
  normalized growth: 0.964
[4]
  normalized growth: 1.01
Locus YKL048C, strain ELM1, stronger effect = lower value
  normalized growth: 0.94
Locus YKL067W, strain YNK1, stronger effect = lower value
  normalized growth: 0.983
Locus YKL101W, strain HSL1, stronger effect = lower value
  normalized growth: 0.957
Locus YKL193C, strain SDS22, stronger effect = lower value
  normalized growth: 0.971
Locus YKL203C, strain TOR2, stronger effect = lower value
  normalized growth: 1.01
[5]
  normalized growth: 0.982
Locus YLR133W, strain CKI1, stronger effect = lower value
  normalized growth: 0.993
Locus YLR403W, strain SFP1, stronger effect = lower value
  normalized growth: 0.916
Locus YML070W, strain DAK1, stronger effect = lower value
  normalized growth: 0.956
Locus YMR001C, strain CDC5, stronger effect = lower value
  normalized growth: 0.984
Locus YMR205C, strain PFK2 (second series), stronger effect = lower value
  normalized growth: 1
Locus YMR277W, strain FCP1, stronger effect = lower value
  normalized growth: 0.975
Locus YNL006W, strain LST8, stronger effect = lower value
  normalized growth: 0.989
Locus YNL020C, strain ARK1, stronger effect = lower value
  normalized growth: 0.992
Locus YNL161W, strain CBK1, stronger effect = lower value
  normalized growth: 0.986
[6]
  normalized growth: 1
Locus YNL207W, strain RIO2, stronger effect = lower value
  normalized growth: 0.975
Locus YNL222W, strain SSU72, stronger effect = lower value
  normalized growth: 0.995
Locus YNL307C, strain MCK1 (second series), stronger effect = lower value
  normalized growth: 0.82
Locus YOL078W, strain AVO1, stronger effect = lower value
  normalized growth: 0.971
Locus YOL136C, strain PFK27, stronger effect = lower value
  normalized growth: 0.965
Locus YOR061W, strain CKA2, stronger effect = lower value
  normalized growth: 0.874
Locus YOR119C, strain RIO1, stronger effect = lower value
  normalized growth: 1
[7]
  normalized growth: 0.996
Locus YOR329C, strain SCD5, stronger effect = lower value
  normalized growth: 0.975
Locus YPL031C, strain PHO85, stronger effect = lower value
  normalized growth: 0.96
Locus YPL153C, strain RAD53, stronger effect = lower value
  normalized growth: 0.97
Locus YPL204W, strain HRR25, stronger effect = lower value
  normalized growth: 0.951
Locus YPL209C, strain IPL1, stronger effect = lower value
  normalized growth: 0.98
[8]
  normalized growth: 1.16 [resistant] (active)
Locus YPR025C, strain CCL1, stronger effect = lower value
  normalized growth: 0.979
Locus YPR106W, strain ISR1, stronger effect = lower value
  normalized growth: 0.976
Locus YPR111W, strain DBF20, stronger effect = lower value
  normalized growth: 0.979
Strain NNK1, stronger effect = lower value
  normalized growth: 0.978
Strain TSCII, stronger effect = lower value
  normalized growth: 0.981
